Screen size: about 340,000 compounds; about 8,500 (2.5%) were called active.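 Rule for the calls: active = melting temperature shift of at least 10% of the positive control shift, at one fixed dose; inactive = the rest.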 This excerpt belongs to a sample that is enriched for actives.
test system: Glutamate receptor ionotropic, NMDA 3A (GRIN3A) ligand-binding domain; experiment: NR3A LBD thermal stabilization by compounds – biophysical, differential scanning fluorimetry, uHTS, primary screen (AID 1259313); conditions: at 25 µM, hits give high values, 0% = protein alone, 100% = glycine-bound protein

SMILES | Tm shift relative to glycine control
CC(C)(C)NC(=O)c1cc(NC(=O)c2ccco2)cc(NC(=O)c2ccco2)c1 | 1.37% (inactive)
COc1ccc(NC(=O)Nc2cccc3cccnc23)cc1 | 12.4% (active)
O=C(c1cccc(S(=O)(=O)N2CCCCCC2)c1)N1CCN(Cc2ccccc2)CC1 | 0.36% (inactive)
COc1ccc(CSc2nnnn2-c2ccc(C(=O)O)cc2)cc1 | 3.65% (inactive)
COC(C(=O)Nc1ccc(S(=O)(=O)Nc2ccc(C)c(C)c2)cc1)c1ccccc1 (stereo not given) | 16.2% (active)
Cc1ccc(-n2ncc3c(N4CCN(c5ccc(F)cc5)CC4)ncnc32)c(C)c1 | 10.6% (active)
COc1ccc2nc(Nc3nc4ccc(NC(C)=O)cc4s3)sc2c1 | 25.2% (active)
COC(=O)c1c(NC(=O)CN(c2ccc(C)c(C)c2)S(C)(=O)=O)sc2c1CCCC2 | -7.55% (inactive)
O=C(Cc1coc2ccc3ccccc3c12)NCc1cccs1 | -3.17% (inactive)
C=C(C)COc1ccc(-c2n[nH]c(C)c2-c2ccccc2)c(O)c1 | 10.9% (active)
COC(=O)C1C(=O)NCC1c1ccc(OC)cc1 (stereo not given) | -0.83% (inactive)
Cc1cc(C)nc(-n2nc(C)cc2NC(=O)c2ccc(F)cc2F)n1 | -2.66% (inactive)
COc1cc(-c2c(-c3ccc4c(c3)OCO4)noc2C)ccc1F | -2.27% (inactive)
CC(C)N(c1ccccc1)c1ncnc(NCCC(=O)O)c1[N+](=O)[O-] | -4.26% (inactive)
CC(=O)c1ccc(N2CCN(C(=O)C3CCN(S(=O)(=O)c4ccc5c(c4)CC(C)N5C(=O)C4CC4)CC3)CC2)cc1 (stereo not given) | 1.27% (inactive)
Cc1ccc(NC(=O)c2cc(-c3ccccc3O)n[nH]2)cc1C | 26.2% (active)
O=C(Nc1ccc(Cl)cc1)c1cccc(OC(=S)N2CCOCC2)c1 | -0.47% (inactive)
OCC1(Cc2ccccc2C(F)(F)F)CCN(Cc2ccncc2)CC1 | -1.43% (inactive)
COc1cc2ccccc2cc1C(=O)Nc1ccncc1 | -12.5% (inactive)
CCN(CC)S(=O)(=O)c1ccc(C(=O)N2CCN(C3=NS(=O)(=O)c4ccccc43)CC2)cc1 | 0.26% (inactive)
COC(=O)c1cc(NS(=O)(=O)c2ccc3c(c2)c(=O)n(C)c(=O)n3C)cc(C(=O)OC)c1 | -17.2% (inactive)
CC/C(=N\O)C(C)(C)/[N+]([O-])=C/c1ccc(Br)cc1 | 0.62% (inactive)
O=C(NCCCN1CCOCC1)C1CCCN(S(=O)(=O)N2CCCCC2)C1 (stereo not given) | -1.39% (inactive)

SMILES | Tm shift relative to glycine control
CC1CN(c2cc(=O)n(Cc3ccc(F)cc3)c(=O)[nH]2)CC(C)O1 (stereo not given) | -2.45% (inactive)
Cc1ccc(S(=O)(=O)N2CCCCC2)cc1C(=O)N1CCN(CCO)CC1 | 2.45% (inactive)
O=C(NCCN1C(=O)C2C3C=CC(C3)C2C1=O)Nc1ccccn1 (stereo not given) | -0.55% (inactive)
Cc1cc(C(=O)NNC(=S)NC(C)c2ccccc2)cs1 (stereo not given) | -0.62% (inactive)
Cc1ccc(CN2C(=O)N/C(=C/c3cc(C)n(-c4ccccn4)c3C)C2=O)cc1 | 57.7% (active)
COC(=O)c1ccc(NC(=O)Nc2ccc(C)cc2)cc1 | 14.4% (active)
O=C1c2cccc3cccc(c23)C(=O)N1c1cccc(O)c1 | 3.66% (inactive)
CCCCNC(=O)c1ccccc1NC(=O)c1ccccc1N(C)S(C)(=O)=O | 0.62% (inactive)
O=C(CC1C(=O)NCCN1C(=O)c1ccc([N+](=O)[O-])cc1)Nc1cccc(Cl)c1 (stereo not given) | 0.67% (inactive)
O=C(NCCSc1ccccc1)c1ccco1 | 0.71% (inactive)
COc1ccc(N2C(=O)C(CC(=O)Nc3ccccc3)N(Cc3ccc(OC)c(OC)c3)C2=O)cc1 (stereo not given) | -3.64% (inactive)
O=C(NCC1COc2ccccc2O1)C1(c2ccccc2)CCCC1 (stereo not given) | -1.37% (inactive)
COc1ccc([N+](=O)[O-])cc1N(CC(O)CN(CC(C)C)CC(C)C)S(=O)(=O)c1ccc(C)cc1 (stereo not given) | -2.17% (inactive)
O=C(N/N=C/c1ccc(Cl)cc1)c1nc2ccc([N+](=O)[O-])cc2c(=O)[nH]1 | 1.51% (inactive)
COc1cc2[nH]c(=S)n(CCN3CCCCC3C)c(=O)c2cc1OC (stereo not given) | -1.68% (inactive)
COc1ccc(CCNC(=O)CSCc2ccc(Br)cc2)cc1OC | 0.53% (inactive)
Cc1ccccc1N/C(SCc1ccc(Cl)cc1)=C(/C#N)C(N)=O | -24% (inactive)
COCCCNC(=O)CNC(=O)c1nn(-c2ccc(OC)cc2)c(=O)c2ccccc12 | -1.01% (inactive)
CCOC(=O)N1CCN(C(=O)CN(C2CCCCC2)S(C)(=O)=O)CC1 | -2.35% (inactive)
COc1ccc2nc(/N=C(\N)NC(=O)Nc3ccccc3)nc(C)c2c1 | 29.4% (active)
CCOn1c(SC(C)C)nc2ccccc2c1=O | -0.18% (inactive)
CCc1nc(Nc2ccc3nccnc3c2)c2oc3ccccc3c2n1 | -14.2% (inactive)
